Assay results as given in PubChem BioAssay.
“And” between values parts separate entries of the source, which are not always exact repeats. Equal entries are not always repeated. More than one record can exist for a structure, and the calls need not agree. The source made the active and inactive calls. Unless noted, how the calls were made is not given here.

What was measured:
[1] = compound effects on lung adenocarcinoma cell viability – A549, calcein-AM fluorescence, 48 h, basal, profiling panel (AID 1162); conditions: higher = more signal; further: test concentration not given here
[2] = compound effects on differentiated 3T3-L1 adipocyte viability – cell-based, 3T3-L1 adipocytes, calcein-AM fluorescence, 48 h, basal, profiling panel (AID 1163); conditions: 3T3-L1 adipocytes viability, higher = more signal; further: test concentration not given here
[3] = compound effects on hepatocellular carcinoma cell viability – HepG2, calcein-AM fluorescence, 48 h, basal, profiling panel (AID 1164); conditions: higher = more signal; further: test concentration not given here
[4] = compound effects on multiple myeloma cell viability – MM1S, calcein-AM fluorescence, 48 h, basal, profiling panel (AID 1165); conditions: higher = more signal; further: test concentration not given here
[5] = calcein-AM signal in unstimulated myeloma cells – cell-based, calcein-AM fluorescence, 48 h, PK04 Diversity Set, profiling panel (AID 1166); conditions: RPMI8226 myeloma viability, higher = more signal;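 further: cells grown under basal conditions without added stimulus; test concentration not given here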
[6] = JC-1 mitochondrial signal, unstimulated HepG2 cells – cell-based, JC-1 fluorescence, 24 h, 100 nL compound, profiling panel (AID 1167); conditions: HepG2 mitochondrial potential, higher = more signal; further: test concentration not given here
[7] = JC-1 mitochondrial signal, unstimulated adipocytes – cell-based, JC-1 fluorescence, 3T3-L1 adipocytes, 24 h, 100 nL compound, profiling panel (AID 1168); conditions: JC-1 mitochondrial fluorescence, higher = more signal, called active from +8 up or from −8 down; further: test concentration not given here
[8] = JC-1 mitochondrial signal, unstimulated myeloma cells – cell-based, JC-1 fluorescence, RPMI8226, 24 h, 100 nL compound, profiling panel (AID 1169); conditions: JC-1 mitochondrial potential fluorescence, higher = more signal; further: test concentration not given here
[9] = JC-1 mitochondrial signal, unstimulated MM1S myeloma – cell-based, JC-1 fluorescence, 24 h, 100 nL compound, profiling panel (AID 1170); conditions: MM1S mitochondrial potential, higher = more signal; further: test concentration not given here
[10] = resazurin metabolic signal in A549 cells – cell-based, resazurin fluorescence, 24 h, PK04 Diversity Set, profiling panel (AID 1171); conditions: A549 viability, higher = more signal, called active from +8 up or from −8 down; further: test concentration not given here
[11] = resazurin metabolic signal in HepG2 cells – cell-based, resazurin fluorescence, 24 h, PK04 Diversity Set, profiling panel (AID 1172); conditions: HepG2 viability, higher = more signal; further: test concentration not given here
[12] = budding yeast growth changes without added modifier – OD600, strain BY4716, 24 h, basal condition, primary screen (AID 1173); conditions: S. cerevisiae BY4716 growth, OD600, 24 h; higher = more signal, called active from +8 up or from −8 down
[13] = viability profiling in MM1S myeloma cells – cell-based, resazurin fluorescence, basal, 24 h, PK04 Diversity Set, profiling panel (AID 1174); conditions: higher = more signal, called active from +8 up or from −8 down; further: test concentration not given here
[14] = target: Dihydroorotate dehydrogenase (quinone), mitochondrial (Plasmodium falciparum (isolate 3D7)) (UniProt Q08210); assay: inhibition of P. falciparum DHODH – biochemical, C-terminal His tag, absorbance 600 nm, primary screen (AID 1175); conditions: PfDHODH enzyme, DCIP absorbance 600 nm; higher = more signal, called active from +8 up or from −8 down;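 further: recombinant parasite enzyme with a five histidine tag at its C terminus; test concentration not given here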
[15] = inhibition of PAO1 biofilm formation – strain PAO1, LB-PBS medium, absorbance 600 nm, primary screen (AID 1176); further: test concentration not given here; conditions: P. aeruginosa PAO1 growth/biofilm, A600, 12 h; higher = more signal
[16] = growth modulation of vineyard yeast isolate – strain RM11-1a, OD600, basal, 24 h, primary screen (AID 1177);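 further: cultures grown under basal conditions with no added stressor; test concentration not given here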; conditions: S. cerevisiae RM11-1a growth, OD600, 24 h; higher = more signal, called active from +8 up or from −8 down
[17] = growth of efflux-deficient E. coli DRC39 – strain DRC39, OD650, 24 h, E. coli filamentation inducers, primary screen (AID 1178);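 further: growth measured as culture turbidity by optical density at 650 nm; test concentration not given here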; conditions: E. coli DRC39 acrAB, higher = more signal, called active from +8 up or from −8 down
[18] = growth of efflux-deficient E. coli DRC39 – strain DRC39, OD650, 48 h, E. coli filamentation inducers, primary screen (AID 1179);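 further: screen aims at cell division blockers that make cells filament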; conditions: E. coli DRC39 delta-acrAB growth, higher = more signal, called active from +8 up or from −8 down
[19] = viability profiling in RPMI8226 myeloma cells – cell-based, resazurin fluorescence, basal, 24 h, PK04 Diversity Set, profiling panel (AID 1180); conditions: higher = more signal;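 further: RPMI8826 multiple myeloma cell line at 5000 cells per well; test concentration not given here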
[20] = target: E3 ubiquitin-protein ligase XIAP (Homo sapiens) (UniProt P98170); assay: small molecules binding XIAP protein – biophysical, small-molecule microarray, fluorescence 635 nm, primary screen (AID 1181); conditions: higher = more signal;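 further: score merges 667 nm emission and signal to noise over triplicate slides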
E3 ubiquitin-protein ligase XIAP (Homo sapiens), sequence (P98170 whole entry, looked up): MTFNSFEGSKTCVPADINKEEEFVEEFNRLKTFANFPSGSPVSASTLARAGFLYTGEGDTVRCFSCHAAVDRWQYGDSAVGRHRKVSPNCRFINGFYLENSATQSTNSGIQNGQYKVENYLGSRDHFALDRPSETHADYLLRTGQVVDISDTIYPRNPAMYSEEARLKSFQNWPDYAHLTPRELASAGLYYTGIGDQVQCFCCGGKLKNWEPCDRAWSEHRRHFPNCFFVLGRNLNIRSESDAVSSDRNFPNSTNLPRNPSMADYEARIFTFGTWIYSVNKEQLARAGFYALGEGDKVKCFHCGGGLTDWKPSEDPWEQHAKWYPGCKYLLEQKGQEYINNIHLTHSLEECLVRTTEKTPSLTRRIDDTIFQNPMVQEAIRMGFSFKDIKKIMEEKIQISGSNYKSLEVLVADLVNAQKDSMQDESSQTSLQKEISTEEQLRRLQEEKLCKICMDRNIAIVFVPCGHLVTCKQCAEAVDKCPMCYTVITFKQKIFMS

Dihydroorotate dehydrogenase (quinone), mitochondrial (Plasmodium falciparum (isolate 3D7)), sequence (Q08210 whole entry, looked up): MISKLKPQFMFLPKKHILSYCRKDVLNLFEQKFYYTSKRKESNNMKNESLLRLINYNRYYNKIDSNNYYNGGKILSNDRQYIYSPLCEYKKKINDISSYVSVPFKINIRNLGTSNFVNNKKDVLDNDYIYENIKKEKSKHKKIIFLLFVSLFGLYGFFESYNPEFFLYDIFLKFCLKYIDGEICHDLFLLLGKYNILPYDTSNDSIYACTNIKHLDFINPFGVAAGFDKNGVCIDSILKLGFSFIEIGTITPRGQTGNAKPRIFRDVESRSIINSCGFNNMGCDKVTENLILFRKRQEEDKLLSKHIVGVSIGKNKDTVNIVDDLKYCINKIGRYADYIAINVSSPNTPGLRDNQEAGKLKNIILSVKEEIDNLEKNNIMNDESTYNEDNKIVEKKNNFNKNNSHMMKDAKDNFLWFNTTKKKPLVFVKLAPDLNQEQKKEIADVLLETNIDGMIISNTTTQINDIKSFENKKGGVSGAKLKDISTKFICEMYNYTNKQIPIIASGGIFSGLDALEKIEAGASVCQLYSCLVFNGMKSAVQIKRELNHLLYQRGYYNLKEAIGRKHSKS

SMILES	z-score [1]	z-score [2]	z-score [3]	z-score [4]	z-score [5]	z-score [6]	z-score [7]	z-score [8]	z-score [9]	z-score [10]	z-score [11]	z-score [12]	z-score [13]	composite z-score [14]	z-score [15]	z-score [16]	z-score [17]	z-score [18]	z-score [19]	composite z-score [20]
CO[C@H]1COC(=O)CC=C[C@H](C)[C@H](OC)COC(=O)[C@@H](C)COC(=O)CC=C[C@@H]1C	-0.26 and 0.27	0.0599 and 0.0256	0.0517 and 1.24	0.183 and 0.0455	-0.409 and 0.728	0.152 and 1.09	-0.317 (inactive) and 0.125 (inactive)	-0.429 and 0.0879	0.688 and 0.438	0.211 (inactive) and -0.379 (inactive)	0.492 and 0.464	-0.415 (inactive) and -1.07 (inactive)	0.429 (inactive) and 0.802 (inactive)	0.175 (inactive) and 0.55 (inactive)	-0.519 (inactive) and -0.118 (inactive)	-0.436 (inactive) and -0.638 (inactive)	0.945 (inactive) and 1.12 (inactive)	0.658 (inactive) and 1.09 (inactive)	0.168 and 0.365	0.0256 and -0.202
C=C[C@@H](OC)[C@H](O)c1ccc(O)c(F)c1	0.29 and -0.115	-0.625 and 0.478	-0.232 and 0.531	0.204 and 0.115	0.296 and 1.08	-0.242 and 0.559	0.0698 (inactive) and -0.132 (inactive)	0.498 and -0.363	0.724 and -0.819	-0.0191 (inactive) and -0.71 (inactive)	0.097 and -0.0575	-8.11 (active) and -7.12 (inactive)	0.0746 (inactive) and 0.161 (inactive)	0.789 (inactive) and -1.04 (inactive)	0.826 (inactive) and 0.143 (inactive)	1.17 (inactive) and -1.07 (inactive)	0.407 (inactive) and 0.707 (inactive)	0.27 (inactive) and 0.965 (inactive)	-0.0761 and 0.295	-0.195 and 0.0027
C=C[C@@H](C)[C@@H](O)c1ccc(O)c2ccccc12	0.799 and -0.778	-0.468 and 0.56	-0.165 and -1.36	-2.83 and -2.76	-1.07 and -1.45	-2.11 and -2.44	-0.672 (inactive) and -0.253 (inactive)	-0.994 and -0.39	-1.51 and -1.39	-0.852 (inactive) and -0.3 (inactive)	-0.278 and 0.0891	-14.7 (active) and -15 (active)	-0.938 (inactive) and -1.51 (inactive)	-2.38 (inactive) and -3.35 (inactive)	0.814 (inactive) and -0.0697 (inactive)	-0.143 (inactive) and 0.291 (inactive)	0.652 (inactive) and 0.297 (inactive)	0.347 (inactive) and 0.106 (inactive)	-0.777 and -1.42	-0.22 and 1.24
C=CC[C@@H](O)c1ccc(OCCO)cc1	0.589 and 0.923	-0.0396 and 0.764	1.22 and 0.876	1.17 and 1.23	0.834 and -1.19	1.28 and 1.15	-0.53 (inactive) and 0.676 (inactive)	0.871 and 0.81	0.00142 and 1.08	-0.707 (inactive) and -0.779 (inactive)	-0.369 and -0.32	-5.91 (inactive) and -1.94 (inactive)	-1.12 (inactive) and -0.281 (inactive)	-0.744 (inactive) and -1.16 (inactive)	0.674 (inactive) and 0.945 (inactive)	-1.1 (inactive) and -1.56 (inactive)	0.0207 (inactive) and 0.149 (inactive)	0.433 (inactive) and 0.571 (inactive)	0.0629 and 0.237	-0.31 and -0.102
C=CCN(CCCCC)C(=O)C(c1cccs1)N(C(=O)/C=C\C(=O)O)c1ccc(CCO)cc1 (stereo not given)	1.11 and 0.437	-4.27 and -0.651	0.877 and 1.59	1.78 and 1.21	-0.174 and 0.104	-0.087 and 0.966	-0.177 (inactive) and 0.506 (inactive)	1.26 and -0.556	-0.138 and -0.377	-0.235 (inactive) and -0.813 (inactive)	-0.524 and -0.698	-0.238 (inactive) and -0.173 (inactive)	-0.585 (inactive) and -0.372 (inactive)	-0.249 (inactive) and -0.533 (inactive)	-0.553 (inactive) and -0.621 (inactive)	0.741 (inactive) and 0.428 (inactive)	0.191 (inactive) and 0.129 (inactive)	0.712 (inactive) and 0.685 (inactive)	-0.359 and -0.583	-0.346 and -0.138
